Rows were chosen to be rich in hits. Some 4.1% of all compounds tested hit in one or more screens of this group.
AmpC detergent – AmpC beta-lactamase inhibition with detergent present; P00811; AmpC hydrolysis of nitrocefin, absorbance 480 nm, 0.01% Triton; Potency, µM (highest dose often 114 µM), inactives show at the top dose activity change, negative = inhibition, actives largely listed as inhibitors; 370,000 compounds, 0.041% hits;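 further: 0% = no-compound wells and -100% = no-enzyme wells; nearly all actives have a fitted effect of over 25% in size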
Target sequence (P00811 whole entry, looked up): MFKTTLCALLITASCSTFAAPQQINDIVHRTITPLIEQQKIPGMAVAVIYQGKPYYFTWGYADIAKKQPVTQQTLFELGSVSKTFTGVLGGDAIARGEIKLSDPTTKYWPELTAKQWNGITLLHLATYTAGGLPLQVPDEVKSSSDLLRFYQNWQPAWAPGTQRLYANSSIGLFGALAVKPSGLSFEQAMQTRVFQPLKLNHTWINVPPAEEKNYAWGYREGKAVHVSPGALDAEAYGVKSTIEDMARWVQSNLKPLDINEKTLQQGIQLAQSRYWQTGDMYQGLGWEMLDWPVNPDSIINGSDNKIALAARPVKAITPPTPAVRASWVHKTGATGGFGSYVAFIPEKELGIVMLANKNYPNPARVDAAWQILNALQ
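AmpC (5.3 nM in the dispensed reagent) in 20 mM phosphate pH 7.0 with 0.01% (detergent screen) or 0.0001% Triton X-100 was preincubated with compounds for 15 min at room temperature. Nitrocefin was then added from an 800 uM solution, and hydrolysis was followed at 480 nm.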
FMDV inh – foot and mouth disease virus antiviral activity; FMDV antiviral cell-based qHTS; Potency, µM (highest dose often 57.9 µM), for inactives: at the top dose activity change, negative = inhibition, usual class: inhibitors; 410,000 compounds, 1.2% hits; AID 1159524; calls by dose curve; tested in HEK293T cells; further: read-out not given here; nearly all actives have a fitted effect of over 45% in size
AmpC inh no detg – AmpC beta-lactamase inhibition without detergent. 330,000 compounds, 0.52% hits. AID 485341. Potency, µM (series often up to 57.1 µM), for the others: at the highest dose activity change, negative = inhibition, most hits filed as inhibitors. AmpC nitrocefin hydrolysis, absorbance 480 nm, 0.0001% Triton. P00811;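 further: plate controls were no compound for no effect and no enzyme for full effect; nearly all actives have a fitted effect of over 20% in size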
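20 mM phosphate pH 7.0 + 0.01% (detergent screen) or 0.0001% Triton X-100; 5.3 nM AmpC reagent; cpd preinc 15 min RT; nitrocefin (800 uM stock) to start; A480 q20 s × 4 min; Activity was normalised to no-enzyme and no-compound control wells.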
AMA1 RON2 block – inhibitors of Plasmodium falciparum AMA1-RON2 interaction; AlphaScreen AMA1-biotinylated RON2 peptide binding; Potency, µM (doses to about 58.2 µM), without a hit: top-dose activity change, negative = inhibition, usual class: inhibitors; 360,000 compounds, 0.2% hits;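 further: 0% = vehicle wells and -100% = peptide control; nearly all actives have a fitted effect of over 45% in size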
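AMA1 (3D7) with his tag at 25 nM final met compounds first, then biotinylated RON2 peptide at 25 nM; detection used donor plus acceptor beads, 10 µg/mL apiece, read by AlphaScreen after 30 min at room temperature.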
Sm TGR inh – inhibitors of Schistosoma mansoni thioredoxin glutathione reductase; Q962Y6; purified TGR, DTNB reduction, TNB absorbance 405 nm; Potency, µM (titrated, usually from 114 µM), for the others: top-dose activity change, negative = inhibition, hits mostly inhibitors; 360,000 compounds, 3% hits; further: nearly all actives have a fitted effect of over 60% in size
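First, TGR (20 nM dispensed) and NADPH were mixed with compound. Second, a 15 min room-temperature incubation followed. Third, further NADPH and then DTNB were added to start the reaction. Finally, TNB absorbance was monitored kinetically.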
* hit, by the source's call; ? = inconclusive; nt = no result shown; ! = a repeat was not active; [ ] = dose if it differs, or a comment. Unless noted, the call rests on the fitted dose curve; in most records, active means well fitted curve in the direction sought with a large enough effect; inconclusive means small, poorly fitted or top-dose-only effect, or another doubt; inactive means no such curve, though single readings can be large; an effect the other way counts as inactive or inconclusive. Unless noted, on the % scale 0 is the no-effect control and ±100 the full control effect; potency means the concentration at half of the fitted maximal effect.

SMILES	AmpC detergent	FMDV inh	AmpC inh no detg	AMA1 RON2 block	Sm TGR inh
CCc1ccc(C(=O)COC(=O)c2cccs2)cc1	-2%	6%	-28%	64%	-26%
O=C(c1cnn2c(C(F)(F)F)cc(-c3ccco3)nc12)N1CCc2ccccc2C1	-8%	-13%	18%	14%	13µM*
Cc1nc2c(c(=O)n1Cc1ccccc1Cl)c1nc3ccccc3nc1n2Cc1ccco1	-6%	nt	-1%	nt	2.8µM*
CCCCOc1cc(C[C@@H]2CNC(=O)N2)ccc1OC	nt	-12%	nt	nt	nt
C=CCN1C(=O)/C(=C/c2ccc(-c3ccc(F)cc3)o2)SC1=S	0%	-21%	-60%	3%	25µM*
COc1ccc(NC(=O)COC(=O)c2ccc([N+](=O)[O-])o2)cc1Cl	4%	25%	-34%	-12%	25µM*
CCc1nc(Nc2cccc(O)c2)c2oc3ccccc3c2n1	-1%	22µM*	-32%	0%	-9%
COc1ccc(/C=C2\SC(=O)NC2=S)cc1OC	-6%	5%	-46%	43%	18µM*
COc1ccc(NC(=O)CSc2nnc(-c3ccoc3C)n2CC2CCCO2)cc1 (centres undefined)	-8%	12%	1%	-13%	-3%
Cc1ccc(C)c(CN2C[C@H](Sc3ccccn3)C[C@H]2C(=O)Nc2ccc3sc(C)nc3c2)c1	nt	-4%	nt	nt	nt
COc1ccc(-n2c(CNc3ccc(C)cc3)nnc2SCc2ccccc2)cc1	4%	-14%	27%	-30%	1%
CCOc1ccc(CCNC(=O)c2ccc(Cl)c(S(=O)(=O)N3CCOCC3)c2)cc1OCC	?	?	8%	0%	-2%
COc1cccc(CNC(=O)c2c(OC)cc(=O)n3c2CCN(C(=O)c2ccc(C)s2)CC3)c1	nt	-7%	nt	nt	nt
Cc1ccccc1C(=O)NCC(=O)Nc1ccc(C)c(S(=O)(=O)N2CCCCCC2)c1	-9%	35µM*	-2%	20%	-23%
CC1=CC(=O)c2ccccc2C1=O	?	-13%	-22%	-14%	28µM*
Cc1ccccc1N1C(=O)C(Cl)=C(N2CCOCC2)C1=O	4%	1%	-1%	-5%	-6%
Cn1cccc1/C=N/N1CCN(c2ccccc2)CC1	9%	30%	-16%[11.4 µM]	?	45µM*
C=CCc1cc(C)ccc1OCCCC(C(=O)OCC)C(=O)OCC	3%	?	0%	101%	2%
COc1cc(C2CC(=O)Oc3c(C(CCN4CCOCC4)c4ccc(N(C)C)cc4)c(OC)cc(OC)c32)cc(OC)c1OC (centres undefined)	0%	-8%	223%	?	-12%
CC1(C)CC(=O)N(c2cc(Cl)ccc2Cl)C(=O)C1	1%	0%	-9%	-6%	-1%
Cc1ccc(CN(C)C(=O)CCc2c[nH]c3ccccc23)o1	0%	4%	0%	-14%	-11%
O=C(NCCNC(=O)c1ccccc1)c1ccccc1	-6%	-3%	-5%	76%	-1%
Cc1c(C(=O)N(C)C2CCOC2)sc2ncnc(NCC3(c4ccccc4)CCOCC3)c12 (centres undefined)	nt	-17%	nt	nt	nt
Cc1sc2ncnc(N3CCC(C(=O)NNC(=O)c4ccc(Cl)cc4)CC3)c2c1C	-15%	25µM*	-1%	93%	8%
O=C(OCC(=O)c1c[nH]c2ccccc12)c1cc(Br)ccc1O	-2%	15%	2.2µM*	7%	-1%
SMILES	AmpC detergent	FMDV inh	AmpC inh no detg	AMA1 RON2 block	Sm TGR inh
CCc1ccccc1OCC(=O)Nc1ccc(S(N)(=O)=O)cc1	2%	-6%	-27%	5%	9%
O=C(c1ccc(CS(=O)(=O)c2ccc(Br)cc2)o1)N1CCCCCC1	4%	-11%	32%	-1%	35µM*
O=c1cc2oc3cc(O)c(O)cc3c(-c3ccccc3[N+](=O)[O-])c-2cc1O	-7%	?	1.1µM*	0.71µM*	-1%
COCCN(Cc1ccco1)C(=O)c1cc2c(=O)[nH]c3ccc(C)cc3c2s1	2%	-8%	nt	nt	-19%
COCc1cc(=O)[nH]c(SCCS(=O)(=O)c2ccc(Cl)cc2Cl)n1	3%	-16%	-15%	39%	0.32µM*
CCCCCOc1ccc(C(=O)C(c2ccccc2)N2CCOCC2)cc1 (centres undefined)	-9%	?	184%	0%	2%
Cc1ccc(-n2c3nc(=O)[nH]c(=O)c-3cc3cc([N+](=O)[O-])ccc32)cc1C	?	28µM*	-38%	-1%	-28%
Cc1[nH]nc2c1C(c1ccc(-c3ccccc3C#N)o1)C(C#N)=C(N)O2 (centres undefined)	?	?	-11%	-3%	13µM*
Cc1nc2sc(-c3ccccc3)cc2c(=O)n1N	3%	40µM*	-6%	38%	4%
CCOc1ccc(-n2c(SCC(=O)NCC3CCCO3)nc3c([nH]c4ccccc43)c2=O)cc1 (centres undefined)	-1%	-15%	nt	nt	9%
O=C(c1ccc(Cl)cc1)C(CN1CCCC1)c1ccccc1 (centres undefined)	-11%	25µM*	24%	4%	28µM*
CN1C(=O)c2ccccc2Sc2ccc(NC(=O)N3CCN(c4cccc(Cl)c4)CC3)cc21	6%	-13%	nt	nt	-30%
CC(C)=CCC/C(C)=C/CC/C(C)=C/CC/C(C)=C/CC1=C(C)C(=O)c2ccccc2C1=O	1%	?	-21%	-8%	32µM*
CC(C)(C)N1C(=O)c2ccc(C(=O)NCc3ccco3)cc2C1=O	4%	25%	-22%	-10%	25µM*
CCOc1ccc(Br)cc1CNc1ccc2c(c1)OCCO2	-14%	-19%	-43%	32µM*	-32%
COc1ccccc1-c1cc2nc(C)c(CCC(=O)NCCc3cccc(C)c3)c(C)n2n1	-12%	-15%	nt	nt	-6%
CCSc1nc2sc3c(c2c(=O)[nH]1)CCCC3	?	0%	-20%	-16%	1%
Oc1c(C(c2ccccc2F)N2CCCCC2)sc2nc(-c3ccco3)nn12 (centres undefined)	1%	14%	nt	nt	-17%
O=S(=O)(c1ccccc1Cl)N1CCCC1c1nc(-c2ccc(Cl)cc2)no1 (centres undefined)	-3%	?	0.32µM*	13%	-2%
CCNC(=O)N1C(CC(=O)OCC)C(=O)NC2CCCCC21 (centres undefined)	4%	-21%	-15%	1%	5%
CC(=O)c1ccc(F)c(-c2cc(C)cc3c2OC(CNC(=O)Cn2nc(C)nc2C)C3)c1 (centres undefined)	nt	-13%	nt	nt	nt
COc1ccc(CNc2nc3c(-c4ccc(C)cc4)nnn3c3ccccc23)cc1	11%	20%	nt	nt	?
COc1ccc(CNC(=O)CCS(=O)(=O)c2ccc3c(c2)NC(=O)CS3)cc1	-9%	-16%	-37%	1%	13µM*

Assay outcomes: PubChem, National Center for Advancing Translational Sciences (NCATS)
